ChEMBL document CHEMBL1157539, “Thousands of chemical starting points for antimalarial lead identification” (Nature, 2010)

Experiments:
Format in all cases: functional
Plasmodium falciparum [1] = experiment: GSK_TCMDC: Inhibition of Plasmodium falciparum 3D7 in whole red blood cells, using parasite LDH activity as an index of growth. Test compounds present at 2uM
Plasmodium falciparum [2] = experiment: GSK_TCMDC: Inhibition of Plasmodium falciparum Dd2 in whole red blood cells, using parasite LDH activity as an index of growth. Test compounds present at 2uM
HepG2 = experiment: GSK_TCMDC: Percent inhibition of human HepG2 cell line. Test compounds present at 10uM.

| Compound | Inhibition (Plasmodium falciparum [1]) | Inhibition (Plasmodium falciparum [2]) | Inhibition (HepG2) |
| --- | --- | --- | --- |
| COc1cccc(-c2cccc(CNC3CCN(CC4Cn5c(=O)ccc6ccc(F)c4c65)CC3)c2)c1.O=C(O)C(F)(F)F (stereo not drawn) | 99% | 15% | 23% |
| Oc1c(C(Nc2nc3ccccc3s2)c2ccccc2)ccc2cccnc12 (stereo not drawn) | 95% | 83% | 45% |
| O=C(CSc1nn(-c2ccccc2)c(=S)s1)c1c[nH]c2ccccc12 | 93% | 68% | 0% |
| CCCCCCCN1CC[C@@H](CCC(O)c2ccnc3ccc(OC)cc23)[C@@H](CC)C1 (stereo partly drawn) | 97% | 93% | 34% |
| Oc1c(Br)cc2oc3c(c2c1CNCc1ccccc1)CCCC3 | 99% | 74% | 0% |
| Cl.c1ccc(-c2cc(NCCCCCCCCNc3cc(-c4ccccc4)nc4ccccc34)c3ccccc3n2)cc1 | 100% | 72% | 36% |
| CN1CCC(NCc2cccc(-c3nn(C)c4nc(NC5CCCC5)ncc34)c2)CC1 | 98% | 44% | 1% |
| Cc1ccccc1C1CCN(C2CCC(NC(=O)/C=C/c3ccc(C(F)(F)F)cc3)CC2)CC1 (stereo not drawn) | 95% | 19% | 64% |
| Cc1[nH]c(C)c(-c2ccc(-c3ccc(OC(F)(F)F)cc3)nc2)c(=O)c1Cl | 95% | 95% | 11% |
| O=C(Nc1ccc(-c2nc3ccccc3[nH]2)cc1)c1ccc(S(=O)(=O)N2CCc3ccccc32)cc1 | 100% | 34% | 32% |
| CN1CCC(c2csc3ccc(NC(=O)Nc4ccc(-c5ccncc5)c5ccccc45)cc23)CC1 | 98% | 71% | 8% |
| c1ccc(-c2ccc(-c3nc4ccccc4[nH]3)cc2)cc1 | 93% | 83% | 10% |
| Cc1nc(-c2cccc(C(=O)Nc3cnc4ccccc4c3)c2)no1.O=C(O)C(F)(F)F | 85% | 12% | 15% |
| CCN(CC)CCN(Cc1ccc(-c2ccc(C#N)cc2)cc1)C(=O)Cn1c(CCc2cccc(F)c2F)nc(=O)c2ccccc21.O=C(O)C(O)C(O)C(=O)O | 100% | 46% | 31% |
| CN1CCN(c2ccnc3ccc(NC(=O)Nc4ccc(Br)cc4)cc23)CC1 | 100% | 99% | 12% |
| O=C(Nc1ccc(-c2nc3ccccc3[nH]2)cc1)c1ccc(-c2cccc([N+](=O)[O-])c2)o1 | 100% | 97% | 47% |
| CCOC(=O)NC1=NC(C)(C)N(OCCCOc2ccc(C)cc2C)C(NC(=O)OCC)=N1 | 95% | 98% | 63% |
| CCc1n[nH]c(C(=O)NC2CCN(CC3(c4ccc(OC)cc4)CCCCC3)CC2)c1C | 90% | 90% | 2% |
| Cc1cc(NC(=O)c2cc(S(=O)(=O)N3CCCCC3)ccc2C)no1 | 95% | 29% | 0% |
| NS(=O)(=O)c1cccc(Nc2nccc(-c3c(-c4cccc(NC(=O)c5c(F)cccc5F)c4)nn4ccccc34)n2)c1 | 98% | 97% | 81% |
| CCCCCCCN(Cc1ccc(OC(C)(C)C(=O)OCC)cc1)C(=O)Nc1ccccc1OCC | 93% | 94% | 0% |

| Compound | Inhibition (Plasmodium falciparum [1]) | Inhibition (Plasmodium falciparum [2]) | Inhibition (HepG2) |
| --- | --- | --- | --- |
| CC(C)c1ccc(NC(=O)NCC2CCCN(CCCCCNC(=O)/C=C/c3ccc(Cl)c(Cl)c3)C2)cc1 (stereo not drawn) | 98% | 6% | 87% |
| CO/C(=C\C=C\c1cc2cc(Cl)c(Cl)cc2[nH]1)C(=O)NCCCN1CCN(C2CCCCC2)CC1 | 99% | 97% | 60% |
| CN1CCN=C1c1ccc(NC(=O)Nc2ccc(C3=NCCN3C)cc2)cc1.Cl | 85% | 69% | 7% |
| N#CCCN1CCN(Cc2cccc(-c3ccc(-c4nc5cc(F)ccc5[nH]4)cc3)c2)CC1.O=C(O)C(F)(F)F | 100% | 35% | 18% |
| Fc1ccc2[nH]c(-c3cccc(-c4ccc(CN5CCN(CCN6CCOCC6)CC5)cc4)c3)nc2c1.O=C(O)C(F)(F)F | 100% | 100% | 30% |
| CNC(=N)c1ccc(NC(=O)Nc2ccc(C(=N)NC)cc2)cc1.Cl | 84% | 71% | 0% |
| Cc1ccc(Nc2nc(N)c3ccccc3n2)cc1.Cl | 94% | 12% | 9% |
| CN(C)CCCn1c(N)c(-c2nc3ccccc3[nH]2)c2nc(C#N)c(C#N)nc21 | 100% | 100% | 100% |
| Oc1ccc(Nc2nc(NCc3ccccc3)c3ccccc3n2)cc1 | 100% | 100% | 33% |
| COc1ccc2ncc(F)c(CCN3CCC(CNC(=O)C(=O)c4c[nH]c5ccccc45)CC3)c2n1 | 100% | 99% | 48% |
| Oc1c(C(Nc2ccccn2)c2ccc(Cl)cc2Cl)ccc2cccnc12 (stereo not drawn) | 88% | 60% | 42% |
| COc1ccc(OCC(O)CN(Cc2ccccc2OC)C(=O)Nc2ccc(Br)cc2)cc1 (stereo not drawn) | 97% | 2% | 8% |
| COc1ccc(O)c(Cc2cnc3nc(N)[nH]c(=O)c3c2C)c1.CS(=O)(=O)O | 96% | 6% | 30% |
| O=C(Nc1ccc(CCNC2=NCCN2)cc1)Nc1ccc(CCNC2=NCCN2)cc1 | 90% | 66% | 6% |
| CC(=O)c1c[nH]c2ccc(/C=C/C(=O)NC3CCC(CCN4CCc5ccc(C#N)cc5CC4)CC3)cc12.Cl (stereo not drawn) | 100% | 98% | 11% |
| CN(C)CCN(C)Cc1ccc(-c2ccc(NS(=O)(=O)c3cccc4cccnc34)cc2)cc1.O=C(O)C(F)(F)F | 93% | 16% | 23% |
| C1=CN(Cc2ccccc2)C=CC1=C1C=Nc2ccccc21 | 90% | 69% | 8% |
| Cc1ccc(Nc2nc(N/N=C/c3cccc(O)c3)nc(Nc3ccc([N+](=O)[O-])cc3)n2)cc1C | 100% | 69% | 0% |
| Cc1cnc(C(=O)Nc2cccc(-c3cccc(-c4nc5cc(F)ccc5[nH]4)c3)c2)cn1 | 99% | 24% | 25% |
| CC(C)n1nc(C(=O)N2CCN(c3ccccc3)CC2)c2ccccc2c1=O | 96% | 3% | 34% |
| Cc1ccoc1C(=O)Nc1cccc(-c2cccc(-c3nc4cc(C(F)(F)F)ccc4[nH]3)c2)c1 | 98% | 37% | 39% |

| Compound | Inhibition (Plasmodium falciparum [1]) | Inhibition (Plasmodium falciparum [2]) | Inhibition (HepG2) |
| --- | --- | --- | --- |
| COc1ccc([N+](=O)[O-])cc1N(Cc1ccccc1-c1ccccc1)S(=O)(=O)c1ccc(C(F)(F)F)cc1[N+](=O)[O-] | 88% | 92% | 2% |
| FC(F)(F)c1ccc2[nH]c(-c3ccc(-c4ccc(CNCc5cnn(-c6ccccc6)n5)cc4)s3)nc2c1.O=C(O)C(F)(F)F | 100% | 89% | 27% |
| CCN(CC)CCOC(=O)c1ccc(NC(=O)c2cn(-c3ccccc3)nc2-c2cccs2)cc1.Cl | 100% | 59% | 25% |
| CCOC(=O)c1ccc2[nH]c(-c3ccc(C(=O)NCc4ccc(C(C)(C)C)cc4)cc3)nc2c1 | 94% | 34% | 0% |
| Oc1cccc(CNCCCN(Cc2ccccc2)c2ccccc2)c1 | 99% | 97% | 7% |
| COc1ccc2[nH]ccc(=NN=CC=Cc3ccccc3)c2c1 | 100% | 99% | 11% |
| CCOc1cc2ncnc(Nc3ccc(OCc4ccccc4Br)c(OC)c3)c2cc1OCC.Cl | 100% | 82% | 1% |
| O=C(/C=C/c1ccc(Cl)c(Cl)c1)N1CCC(CCCN2CCC(c3c[nH]c4ccc(O)cc34)CC2)CC1 | 100% | 99% | 60% |
| CCCC(C)Nc1nc(C)cc(N[C@@H](Cc2ccccc2)C(=O)NCc2cccc(F)c2)n1.O=C(O)C(F)(F)F (stereo partly drawn) | 100% | 75% | 9% |
| Cn1cncc1C(=O)Nc1ccc(-c2ccc(-c3nc4cc(C(F)(F)F)ccc4[nH]3)cc2)cc1 | 100% | 33% | 24% |
| CS(=O)(=O)c1ccc(CCNCc2ccc(-c3cccc(-c4nc5ccccc5[nH]4)c3)cc2)cc1.O=C(O)C(F)(F)F | 100% | 99% | 40% |
| CCCCCC(C)c1cc(O)c2c(c1)OC(C)(C)C=C2C1=CCN(Cc2ccccc2)CC1 (stereo not drawn) | 96% | 96% | 13% |
| CC(C)N1CCN(C(CN2CCN(CCCOc3cccc(F)c3)CC2)c2ccc(F)cc2)CC1.Cl (stereo not drawn) | 92% | 38% | 38% |
| Cc1nc(-c2ccc(-c3ccc(C(=O)Nc4ccc(-n5ccnc5)c(N5CCN(C)CC5)c4)cc3)c(C)c2)no1 | 100% | 100% | 34% |
| O=C(/C=C/c1cccc2ccccc12)NCCCCCN1CCC(c2c[nH]c3ccccc23)CC1 | 92% | 6% | 55% |
| Cc1cccc2nc(-c3cccc(-c4cccc(NC(=O)Nc5ccc(Cl)c(Cl)c5)c4)c3)[nH]c12 | 100% | 96% | 24% |
| CN(C)CC(O)COc1ccc(Nc2ncc([N+](=O)[O-])c(Nc3ccccc3O)n2)cc1.O=C(O)C(F)(F)F (stereo not drawn) | 100% | 20% | 47% |
| COc1cc(Nc2ncc3c(C)nc(-c4cc5ccccc5[nH]4)n3n2)cc(OC)c1OC | 91% | 65% | 19% |
| C=CCOC(=O)N1CCC(CNCc2ccc(-c3cccc(-c4nc5cc(F)ccc5[nH]4)c3)cc2)C1.O=C(O)C(F)(F)F (stereo not drawn) | 100% | 99% | 26% |
